# About 79,000 compounds went through this panel and 15% of them were active in at least one assay; those are over-represented in the sample as a whole. Unmarked numbers belong to inactive results. Calls of active or inactive are those of the source. Rule as the data show it: active = growth inhibition above about 70%; inactive = the rest.
# Experiment: NCI Yeast Anticancer Drug Screen. Data for the bub3 strain (AID 167)
# Conditions: S. cerevisiae bub3 mutant strain, at 50.0 µM, hits give high values
# Protocol: Growth inhibition of yeast strains with defined genetic alterations is measured as a screen for potential anti-cancer activity. Selected strains with alterations in DNA damage repair or cell cycle control were exposed to compounds and growth inhibition was measured relative to vehicle treated controls. The strain used in this assay is bub3
row,SMILES,growth inhibition
1,COc1ccccc1C=NC12CC3CC(CC(C3)C1)C2,-4.2%
2,Cc1ccc(-c2cn3c(nc4ccccc43)c(-c3ccccc3)n2)cc1,-26.1%
3,C=CCCNC(=S)S,4%
4,CC1=C(c2cc(C(=O)Nc3nccs3)nc(NC#N)n2)Sc2ccccc2N1,4.5%
5,CCCCC1(N=[N+]=[N-])C(=O)c2cccc3c2N(CCC3)C1=O (stereo not given),15.6%
6,O=C(O)c1cc(-c2ccccc2Cl)nc2ccccc12,19.8%
7,Cn1c(=O)c2c3ccccc3c(C(=O)c3ccccc3)n2c2ccccc21,-1.25%
8,CCOC(=O)C(=CNC(=S)Nc1ccccc1)C(=O)OCC,-13.7%
9,COc1ccc2c(c1O)-c1cccc3c1C(C2)N(CCOCCCl)CC3 (stereo not given),3.15%
10,CCCN1CN(C(C(=O)N[C@@H]2C(=O)N3C(C(=O)O)=C(C)CSC23)c2ccc(O)cc2)CSC1=S (stereo not given in full),-23.6%
11,CCN1c2nc3ccccc3nc2N(CC)c2nc3ccccc3nc21,3.45%
12,CC(=O)Nc1c(C)ccc(C)c1C(=O)O,13.8%
13,Cc1ccccc1-n1c(=S)[nH]c2c(sc(=O)n2-c2ccccc2C)c1=O,0.1%
14,Cc1ccc(C)n1-c1ccc(OCC(N)=O)cc1,12.6%
15,NS(=O)(=O)c1cc2c(cc1Cl)NC(Cc1ccccc1)NS2(=O)=O (stereo not given),0.2%
16,CCOC(CCl)(NC(C)=O)C(=O)OC (stereo not given),4.3%
17,NNC(=O)CC(=O)Nc1ccc(S(=O)(=O)c2ccc(NC(=O)CC(=O)NN)cc2)cc1,25.4%
18,CC(C)COC1CN=NN1/C=C1\CCOC1=O (stereo not given),24.2%
19,COC1=CC(=O)/C(=C(O)/C=C/c2ccccc2)C(=O)C1(C)C,14.6%
20,CC(=O)Oc1ccc(I)cc1C(=O)O,6.75%

row,SMILES,growth inhibition
1,CC12CC3CC(C)(C1)CC(SCCN=C(N)CCl)(C3)C2,99% (active)
2,C=CCN(CC=C)P(=O)(N(CC=C)CC=C)N(CC=C)CC=C,17.6%
3,CCOC(=O)c1cn(C)c2c1C(O)=C(C(=O)OC)CC(=O)N2,-12.6%
4,CC1=NN(C(=O)c2ccccc2O)C(=O)/C1=C/c1ccc(O)cc1,-11.8%
5,C[N+](C)(C)CC(=O)c1ccc[nH]1,1.4%
6,CCCNN(CCC)C(N)=O,24.1%
7,NC(=O)/C(=N/O)c1ccccc1,-1.2%
8,COc1ccc(OC)c(C(C)=O)c1,-34.2%
9,CCOc1cc2c(cc1OC)c[n+](C)c1c3cc(OC)c(OC)cc3ccc21,-6.05%
10,COC(=O)c1nn(-c2ccccc2)c2nc3ccccc3c-2c1C(=O)OC,20.9%
11,Clc1cccc2[nH]c(-c3ccncc3)nc12,2.95%
12,O=C(O)/C=C/C(=O)Nc1ccc2c(c1)-c1ccccc1C2=O,5.15%
13,O=C1CSc2ccncc2N1,15.2%
14,O=P1(O)Oc2ccc3ccccc3c2-c2c(ccc3ccccc23)O1,19.4%
15,O=CCC1CCCCC1,22.1%
16,O=C1CSCCO1,1.05%
17,N#Cc1nc(-c2cc([N+](=O)[O-])cc([N+](=O)[O-])c2)oc1N,0.05%
18,Cc1c(O)c2ccc3ccccc3c2oc1=O,-47.4%
19,COc1cc2c(C)cc(=O)oc2c(OCC(O)CN2CCCC2)c1OC (stereo not given),-4.35%
20,O=C(CN1CCOCC1)Nc1cccc(Cl)c1,58.3%
